Results on 16 compounds are retold here after the supplement of paper PMC10646978.

± gives the standard deviation.

Holding throughout (settings): modulator concentration 10 µM
The subject of test [1] is RAW-Dual (murine macrophage reporter line). Nature of the test: NF-kB reporter (SEAP) activity fold change vs agonist alone; higher = enhanced NF-kB activity. Summed up: (§1)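 In 384-well plates holding 50 000 RAW-Dual murine macrophage reporter cells per well, compound at 10 μM final was pre-incubated for 1 hour at 37 °C, after which a PRR agonist was added overnight. Supernatant SEAP read with QUANTI-Blue at 620 nm absorbance reported NF-κB, and Lucia luciferase read with QUANTI-Luc luminescence reported IRF. Fold change values come from dividing each reporter signal by the mean of agonist-only control wells on the same plate, averaged over replicate plates with propagated errors.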

The test system is the same in test [2]. The experiment in a line: IRF reporter (Lucia luciferase) activity fold change vs agonist alone; higher = enhanced IRF activity. Summed up: as §1
Test [3] shares this test system. Nature of the test: viability score (confluency relative to resting cells, overnight) (fraction); higher = more viable, active = viable (0.7 or more). Summed up: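 A compound met the cutoff when both of two confluency masks exceeded 70% of resting cells. Those masks were made with IncuCyte software from IncuCyte images of RAW-Dual macrophages treated overnight at 10 μM final. This is the basis of the viability score, which is confluency relative to resting cells.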

The mark [4] stands for this setting: agonist: CpG ODN 1826 0.5 ug/mL.

With `O=C(c1ccccc1)c1ccc2n1CCC2C(=O)O` (configuration not stated), the NF-kB reporter in test [1] (setting [4]) came to 0.921 ± 0.13; in test [1] (agonist: LPS 0.1 ug/mL), 1.09 ± 0.14; in test [1] (agonist: MPLA […]), 0.895 ± 0.073. The IRF reporter in test [2] (agonist: 3'3'-cGAMP 10 ug/mL) stood at 0.94 ± 0.048; in test [2] (agonist: LPS 0.1 ug/mL), 1.15 ± 0.26; in test [2] (agonist: MPLA […]), 1.04 ± 0.16. Besides, in test [3], the viability score is 0.996 (active).

For the compound `CC(=O)Nc1ccc(O)cc1` [Prestw-868], the NF-kB reporter in test [1] (setting [4]) is 0.876 ± 0.28; in test [1] (agonist: LPS 0.1 ug/mL), 1.04 ± 0.081; in test [1] (agonist: MPLA […]), 0.965 ± 0.082. The IRF reporter in test [2] (agonist: 3'3'-cGAMP 10 ug/mL) is 0.972 ± 0.056; in test [2] (agonist: LPS 0.1 ug/mL) it was 0.938 ± 0.19; in test [2] (agonist: MPLA […]), 1.03 ± 0.14. For the same compound, in test [3], the viability score is 0.998 (active).

As for `COc1ccc(C(=O)NCCOc2cc(C)cc(C)c2)cc1OC`, the NF-kB reporter in test [1] (setting [4]) was 1.48 ± 0.12; in test [1] (agonist: LPS 0.1 ug/mL), 1 ± 0.056; in test [1] (agonist: MPLA […]) it was 0.827 ± 0.062. For the same compound, the IRF reporter in test [2] (agonist: 3'3'-cGAMP 10 ug/mL) was determined as 1.02 ± 0.045; in test [2] (agonist: LPS 0.1 ug/mL), 1.42 ± 0.19; in test [2] (agonist: MPLA […]), 1.03 ± 0.21. Further, the viability score in test [3] is 1.01 (active).

Consider `Cc1cc(C)n(N=Cc2c[nH]c3ccccc23)c(=O)c1C#N`, for which the NF-kB reporter in test [1] (setting [4]) turned out to be 1.08 ± 0.18; in test [1] (agonist: LPS 0.1 ug/mL), 0.963 ± 0.099; in test [1] (agonist: MPLA […]), 1.02 ± 0.096. Also, the IRF reporter in test [2] (agonist: 3'3'-cGAMP 10 ug/mL) was found to be 1.03 ± 0.032; in test [2] (agonist: LPS 0.1 ug/mL) it was 1.4 ± 0.24; in test [2] (agonist: MPLA […]), 1.6 ± 0.23. The viability score in test [3] was 1.03 (active).

With `CC(=O)c1ccc(NC(=O)c2ccccc2C(=O)O)cc1`, the NF-kB reporter was found to be 1.27 ± 0.12 in test [1] (setting [4]), 1.14 ± 0.1 in test [1] (agonist: LPS 0.1 ug/mL) and 1.08 ± 0.12 in test [1] (agonist: MPLA […]). Besides, the figures for the IRF reporter in test [2] (agonist: 3'3'-cGAMP 10 ug/mL), in test [2] (agonist: LPS 0.1 ug/mL) and in test [2] (agonist: MPLA […]) were 0.903 ± 0.11, 1.14 ± 0.13 and 1.31 ± 0.29, respectively. Further, in test [3], the viability score was 1 (active).

As for `CC(C)(C)N1CC(c2nc3ccccc3n2Cc2c(F)cccc2Cl)CC1=O` (configuration not stated), the values for the NF-kB reporter in test [1] (setting [4]), in test [1] (agonist: LPS 0.1 ug/mL) and in test [1] (agonist: MPLA […]) were 1.28 ± 0.094, 1.1 ± 0.088 and 0.901 ± 0.041, respectively. The results for the IRF reporter in test [2] (agonist: 3'3'-cGAMP 10 ug/mL), in test [2] (agonist: LPS 0.1 ug/mL) and in test [2] (agonist: MPLA […]) were 1.2 ± 0.06, 1.15 ± 0.1 and 1.28 ± 0.19, respectively. For the same compound, the viability score in test [3] is 0.974 (active).

In the case of `Cc1nc(N(C)C)nc(C)c1NC(=O)CC(C)C`, the NF-kB reporter in test [1] (setting [4]) was determined as 0.95 ± 0.066; in test [1] (agonist: LPS 0.1 ug/mL), 0.92 ± 0.075; in test [1] (agonist: MPLA […]), 0.837 ± 0.089. For the same compound, the results for the IRF reporter in test [2] (agonist: 3'3'-cGAMP 10 ug/mL), in test [2] (agonist: LPS 0.1 ug/mL) and in test [2] (agonist: MPLA […]) were 1.1 ± 0.055, 0.967 ± 0.1 and 0.897 ± 0.39, respectively. The viability score in test [3] was 1.01 (active).

Take `O=C(CC1(Cc2ccc(I)cc2)C(=O)c2ccccc2C1=O)c1ccccc1`: the NF-kB reporter in test [1] (setting [4]) stood at 0.803 ± 0.073; in test [1] (agonist: LPS 0.1 ug/mL) it was 0.876 ± 0.046; in test [1] (agonist: MPLA […]), 1.02 ± 0.091. In addition, the IRF reporter in test [2] (agonist: 3'3'-cGAMP 10 ug/mL) came out at 0.953 ± 0.044; in test [2] (agonist: LPS 0.1 ug/mL), 1.42 ± 0.12; in test [2] (agonist: MPLA […]), 1.59 ± 0.17. The viability score in test [3] was 0.996 (active).

Turning to `Oc1c2c(nc3cc(-c4ccc(Br)cc4)nn13)CCS2`, the NF-kB reporter in test [1] (setting [4]) was determined as 1.06 ± 0.084; in test [1] (agonist: LPS 0.1 ug/mL) it was 1.04 ± 0.064; in test [1] (agonist: MPLA […]), 0.857 ± 0.082. Also, the IRF reporter in test [2] (agonist: 3'3'-cGAMP 10 ug/mL) turned out to be 0.857 ± 0.03; in test [2] (agonist: LPS 0.1 ug/mL), 1.19 ± 0.16; in test [2] (agonist: MPLA […]), 0.921 ± 0.2. Further, the viability score in test [3] was 1.01 (active).

On to `Cc1cccc(C(=O)ON=C(c2ccncc2)c2ccc([N+](=O)[O-])cc2)c1`, for which the NF-kB reporter was found to be 0.806 ± 0.07 in test [1] (setting [4]), 0.838 ± 0.039 in test [1] (agonist: LPS 0.1 ug/mL) and 1.06 ± 0.099 in test [1] (agonist: MPLA […]). Further, the values for the IRF reporter in test [2] (agonist: 3'3'-cGAMP 10 ug/mL), in test [2] (agonist: LPS 0.1 ug/mL) and in test [2] (agonist: MPLA […]) were 1.03 ± 0.068, 1.43 ± 0.083 and 1.61 ± 0.14, respectively. Moreover, in test [3], the viability score was 1 (active).

`CC#CC(=O)Nc1ccc(N2CCOCC2=O)c(C)c1`: the NF-kB reporter turned out to be 0.993 ± 0.062 in test [1] (setting [4]), 1.01 ± 0.086 in test [1] (agonist: LPS 0.1 ug/mL) and 1.01 ± 0.092 in test [1] (agonist: MPLA […]). Moreover, the IRF reporter in test [2] (agonist: 3'3'-cGAMP 10 ug/mL) worked out at 0.961 ± 0.058; in test [2] (agonist: LPS 0.1 ug/mL), 0.913 ± 0.084; in test [2] (agonist: MPLA […]), 0.865 ± 0.14. For the same compound, the viability score in test [3] is 1.01 (active).

As to `Cc1cnc(C(=O)O)c[n+]1[O-]`, the NF-kB reporter was 1.09 ± 0.085 in test [1] (setting [4]), 0.988 ± 0.074 in test [1] (agonist: LPS 0.1 ug/mL) and 1.03 ± 0.026 in test [1] (agonist: MPLA […]). Besides, the IRF reporter worked out at 0.962 ± 0.069 in test [2] (agonist: 3'3'-cGAMP 10 ug/mL), 0.966 ± 0.048 in test [2] (agonist: LPS 0.1 ug/mL) and 0.926 ± 0.11 in test [2] (agonist: MPLA […]). For the same compound, the viability score in test [3] is 1 (active).

`CNc1ncnc2c1ncn2[C@@H]1O[C@H](CO)[C@@H](O)[C@H]1O` [Prestw-338]: the NF-kB reporter in test [1] (setting [4]) amounted to 0.931 ± 0.073; in test [1] (agonist: LPS 0.1 ug/mL) it was 0.929 ± 0.09; in test [1] (agonist: MPLA […]), 1.16 ± 0.15. Also, the IRF reporter in test [2] (agonist: 3'3'-cGAMP 10 ug/mL) was 1.15 ± 0.043; in test [2] (agonist: LPS 0.1 ug/mL), 1.25 ± 0.17; in test [2] (agonist: MPLA […]) it was 1.33 ± 0.25. For the same compound, the viability score in test [3] was 1.05 (active).

With `Cc1cc(/C=C/C#N)cc(C)c1Nc1ccnc(Nc2ccc(C#N)cc2)n1`, the NF-kB reporter in test [1] (setting [4]) was 0.602 ± 0.17; in test [1] (agonist: LPS 0.1 ug/mL), 0.605 ± 0.044; in test [1] (agonist: MPLA […]), 1.3 ± 0.12. The results for the IRF reporter in test [2] (agonist: 3'3'-cGAMP 10 ug/mL), in test [2] (agonist: LPS 0.1 ug/mL) and in test [2] (agonist: MPLA […]) were 0.209 ± 0.014, 0.662 ± 0.071 and 0.886 ± 0.13, respectively. Also, in test [3], the viability score is 0.985 (active).

For the compound `c1ccc(CCn2c3ccccc3c3nnc(SCCN4CCOCC4)nc32)cc1`, the NF-kB reporter in test [1] (setting [4]) stood at 0.859 ± 0.067; in test [1] (agonist: LPS 0.1 ug/mL) it was 0.912 ± 0.11; in test [1] (agonist: MPLA […]), 1.01 ± 0.091. The IRF reporter in test [2] (agonist: 3'3'-cGAMP 10 ug/mL) is 0.697 ± 0.042; in test [2] (agonist: LPS 0.1 ug/mL), 1.2 ± 0.13; in test [2] (agonist: MPLA […]), 1.33 ± 0.18. Besides, in test [3], the viability score was 1.01 (active).

Turning to `Cc1c(-c2ccccc2)nc2ccccc2c1C(=O)Nc1ccc(F)cc1F`, the NF-kB reporter in test [1] (setting [4]) came to 0.568 ± 0.25; in test [1] (agonist: LPS 0.1 ug/mL) it was 0.889 ± 0.097; in test [1] (agonist: MPLA […]) it was 0.689 ± 0.11. Besides, the values for the IRF reporter in test [2] (agonist: 3'3'-cGAMP 10 ug/mL), in test [2] (agonist: LPS 0.1 ug/mL) and in test [2] (agonist: MPLA […]) were 0.918 ± 0.061, 1.36 ± 0.1 and 1.12 ± 0.19, respectively. The viability score in test [3] was 0.953 (active).
